Data published in the supplement of paper PMC10849652.
Of roughly 8,800 targets only a part is listed; those with a hit were picked by preference. About 0.5% of all pairs of compound and target were hits.

Key:
Assay in all cases: log2 fold change, soluble protein after heating vs DMSO (PISA); higher = thermal stabilisation; K562 lysate, 10 uM; active = over 0.2 and 3.5 SD of the protein, either way, in both replicates (recomputed)
[1] = compound: Cn1cc(CNCC2CCN(c3ncc(C(=O)NO)cn3)CC2)c2ccccc21 [quisinostat]
Procedure, shortened: (§1)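 Soluble protein was defined as the supernatant remaining after 21,000xg for 90 min, following pooling of heated aliquots and adjustment to 0.5% NP-40 at 4°C. Before that, crude K562 extract at 1 mg/mL protein in PBS pH 7.4 with 1 mM MgCl2 was treated with 10 μM compound for 30 min and heated for 3 min across 48°C-58°C. Quantification used TMTpro 16plex LC-MS/MS with channel sums equalised, and values are log-two fold changes in thermal stability relative to solvent controls from duplicates.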

[2] = compound: NC(=O)Nc1cc(-c2cccc(F)c2)sc1C(=O)N[C@H]1CCCNC1
Procedure, shortened: as §1

[3] = compound: NC1(c2ccc(-c3nc4ccn5c(=O)[nH]nc5c4cc3-c3ccccc3)cc2)CCC1
Procedure, shortened: as §1

[4] = compound: Cc1cn(-c2cc(NC(=O)c3ccc(C)c(Nc4nccc(-c5cccnc5)n4)c3)cc(C(F)(F)F)c2)cn1 [nilotinib]
Procedure, shortened: as §1

[5] = compound: Cc1nc(Nc2n[nH]c3c2CN(C(=O)N[C@H](CN(C)C)c2ccccc2)C3(C)C)c2sccc2n1
Procedure, shortened: as §1

[6] = compound: Cc1nc(Nc2ncc(C(=O)Nc3c(C)cccc3Cl)s2)cc(N2CCN(CCO)CC2)n1 [dasatinib]
Procedure, shortened: as §1

[7] = compound: Cc1ncc(-c2ccnc(Nc3ccc(S(C)(=O)=O)cc3)n2)n1C(C)C
Procedure, shortened: as §1

[8] = compound: Cn1cc(-c2ccc3c(c2)CCN3C(=O)Cc2cccc(C(F)(F)F)c2)c2c(N)ncnc21
Procedure, shortened: as §1

[9] = compound: Cn1cncc1[C@@](N)(c1ccc(Cl)cc1)c1ccc2c(c1)c(-c1cccc(Cl)c1)cc(=O)n2C [tipifarnib]
Procedure, shortened: as §1

[10] = compound: NC(=O)c1cnc(N[C@@H]2CCCC[C@@H]2N)nc1Nc1cccc(-n2nccn2)c1
Procedure, shortened: as §1

Measured: log2 fold change

MDM2 isoform 11 (UniProt Q00987)
UniProt Q00987, sequence (Q00987 whole entry, looked up): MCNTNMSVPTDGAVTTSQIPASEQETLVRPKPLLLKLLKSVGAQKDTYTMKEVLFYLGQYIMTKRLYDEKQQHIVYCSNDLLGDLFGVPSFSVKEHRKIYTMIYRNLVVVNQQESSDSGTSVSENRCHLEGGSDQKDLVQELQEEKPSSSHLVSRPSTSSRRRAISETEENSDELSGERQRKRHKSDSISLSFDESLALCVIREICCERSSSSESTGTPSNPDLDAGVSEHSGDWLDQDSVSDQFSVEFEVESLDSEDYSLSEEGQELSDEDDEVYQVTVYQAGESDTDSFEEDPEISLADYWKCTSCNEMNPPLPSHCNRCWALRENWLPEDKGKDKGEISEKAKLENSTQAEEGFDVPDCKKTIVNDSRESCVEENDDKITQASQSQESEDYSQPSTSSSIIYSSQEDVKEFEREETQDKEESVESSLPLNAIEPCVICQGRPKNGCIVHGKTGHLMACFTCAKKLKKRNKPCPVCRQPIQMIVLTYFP
inactive: [1] -0.2 | [2] -0.077 | [3] -0.195

MPP5 (UniProt Q8N3R9)
UniProt Q8N3R9, sequence (Q8N3R9 whole entry, looked up): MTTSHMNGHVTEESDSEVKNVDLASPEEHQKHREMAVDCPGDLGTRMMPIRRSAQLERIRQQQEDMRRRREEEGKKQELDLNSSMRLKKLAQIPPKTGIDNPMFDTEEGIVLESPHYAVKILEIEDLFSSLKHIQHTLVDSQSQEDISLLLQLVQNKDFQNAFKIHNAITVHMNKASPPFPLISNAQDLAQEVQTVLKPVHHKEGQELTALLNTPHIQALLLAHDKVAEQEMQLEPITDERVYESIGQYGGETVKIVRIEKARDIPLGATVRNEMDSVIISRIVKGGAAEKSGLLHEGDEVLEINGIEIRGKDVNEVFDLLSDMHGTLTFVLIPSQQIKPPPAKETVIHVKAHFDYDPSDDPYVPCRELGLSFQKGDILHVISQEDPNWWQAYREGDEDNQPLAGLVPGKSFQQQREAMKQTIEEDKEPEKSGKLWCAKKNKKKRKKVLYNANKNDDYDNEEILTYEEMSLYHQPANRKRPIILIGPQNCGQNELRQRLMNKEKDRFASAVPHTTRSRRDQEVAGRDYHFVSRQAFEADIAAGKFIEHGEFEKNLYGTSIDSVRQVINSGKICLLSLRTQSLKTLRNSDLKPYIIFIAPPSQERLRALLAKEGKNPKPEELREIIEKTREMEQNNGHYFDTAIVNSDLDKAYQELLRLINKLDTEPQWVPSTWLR
inactive: [4] 0.015 | [5] -0.013 | [6] 0.028 | [7] -0.069 | [8] 0.009 | [1] -0.052 | [9] 0.142 | [2] 0.002 | [3] -0.053

LEPROT (UniProt O15243)
UniProt O15243, sequence (O15243 whole entry, looked up): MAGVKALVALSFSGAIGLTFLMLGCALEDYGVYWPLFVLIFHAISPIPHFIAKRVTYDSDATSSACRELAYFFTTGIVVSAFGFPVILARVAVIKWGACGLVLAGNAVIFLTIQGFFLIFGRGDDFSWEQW
inactive: [1] -0.089 | [2] 0.092 | [10] -0.147 | [3] 0.024

KLC1 isoform 10 (UniProt Q07866)
UniProt Q07866, sequence (Q07866 whole entry, looked up): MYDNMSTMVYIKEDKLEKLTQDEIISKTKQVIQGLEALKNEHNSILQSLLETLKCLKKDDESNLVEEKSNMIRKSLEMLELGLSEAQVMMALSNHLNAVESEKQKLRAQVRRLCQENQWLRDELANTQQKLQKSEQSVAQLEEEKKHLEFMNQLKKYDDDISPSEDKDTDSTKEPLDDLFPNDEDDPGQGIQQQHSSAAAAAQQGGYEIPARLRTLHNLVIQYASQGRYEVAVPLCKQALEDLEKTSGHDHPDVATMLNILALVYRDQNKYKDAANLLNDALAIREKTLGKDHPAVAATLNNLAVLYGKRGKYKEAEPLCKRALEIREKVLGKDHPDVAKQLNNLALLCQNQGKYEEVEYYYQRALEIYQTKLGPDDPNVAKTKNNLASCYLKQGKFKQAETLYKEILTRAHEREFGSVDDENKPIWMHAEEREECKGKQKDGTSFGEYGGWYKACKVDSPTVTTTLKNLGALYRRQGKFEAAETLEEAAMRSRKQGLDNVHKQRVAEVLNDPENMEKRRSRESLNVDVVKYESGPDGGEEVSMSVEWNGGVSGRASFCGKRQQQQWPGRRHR
inactive: [3] -0.159
